# An excerpt weighted towards active compounds, which were near 7.4% of everything screened.
# Luciferase inh: Photinus pyralis luciferase inhibition. purified P. pyralis luciferase, luminescence, biochemical. 76,000 tested, 2.5% active. AID 1347043. P08659. Potency, µM (titrated, usually from 115 µM), usual class: inhibitors; also: nearly all actives have a fitted effect of over 65% in size
# Target sequence (P08659 whole entry, looked up): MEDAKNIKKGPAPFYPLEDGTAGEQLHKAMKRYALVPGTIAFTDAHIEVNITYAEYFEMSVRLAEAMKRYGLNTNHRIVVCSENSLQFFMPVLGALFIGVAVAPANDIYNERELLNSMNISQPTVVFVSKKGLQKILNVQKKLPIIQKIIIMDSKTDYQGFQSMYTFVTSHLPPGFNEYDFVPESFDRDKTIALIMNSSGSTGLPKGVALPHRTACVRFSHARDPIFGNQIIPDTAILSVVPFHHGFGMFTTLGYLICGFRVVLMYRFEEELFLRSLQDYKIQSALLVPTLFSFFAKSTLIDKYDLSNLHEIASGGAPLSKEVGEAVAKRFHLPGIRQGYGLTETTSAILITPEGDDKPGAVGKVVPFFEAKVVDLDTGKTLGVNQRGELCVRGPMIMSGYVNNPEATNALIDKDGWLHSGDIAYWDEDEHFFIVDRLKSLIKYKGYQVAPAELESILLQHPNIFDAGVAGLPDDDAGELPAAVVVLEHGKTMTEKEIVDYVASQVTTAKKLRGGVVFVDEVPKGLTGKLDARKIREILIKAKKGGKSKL
#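 Biochemical qHTS: compound (6-point titration) added to 10uM D-luciferin plus 10uM ATP in Tris acetate pH 7.5 buffer with Mg, Tween-20 and BSA, then purified enzyme at 10nM; light output imaged.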
# HEK293 tox: kills HEK 293 cells; HEK 293 viability, ATP luminescence (CellTiter-Glo), 48-72 h; Potency, µM (doses to about 115 µM), inactives show at the top dose activity change, negative = cytotoxicity, actives largely listed as inhibitors; 94,000 tested, 6.6% active; AID 1345083; also: nearly all actives have a fitted effect of over 60% in size
#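 qHTS cytotoxicity; HEK 293, 250 cells/well; compound pinned; 48 or 72 hr, 37 degree Celsius, 5% CO2, 95% humidity; CellTiter-Glo, 10 min RT; luminescence (ATP).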
# SNCA expr inhib: SNCA gene expression inhibition; HEK-293 SNCA-luciferase knock-in, luminescence, 24 h; Potency, µM (top dose mostly 57.2 µM), for the others: at the highest dose activity change, negative = inhibition, hits mostly inhibitors; 140,000 tested, 0.17% active; AID 1671194;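 also: plate controls were DMSO cells for no effect and cell-free wells for full effect; nearly all actives have a fitted effect of over 45% in size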
# HEK293 viab: counter-screen for SNCA expression inhibitors: cell viability; AID 1671193; 150,000 tested, 0.12% active; Potency, µM (top dose mostly 57.1 µM), inactives show top-dose activity change, negative = cytotoxicity, hits mostly cytotoxic; HEK-293-SNCA-luc viability, GF-AFC fluorescence, 24 h;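 also: 0% = DMSO-treated cells and -100% = medium-only wells without cells; nearly all actives have a fitted effect of over 30% in size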
#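 Cytotoxicity counterscreen: after 24 h compound treatment of genome-edited SNCA-luciferase HEK-293 cells, live-cell protease substrate GF-AFC read by fluorescence after 30 min; activity scaled between DMSO (0%) and medium-only (-100%), curves Hill-fitted.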
# 3T3 cytotox: cytotoxic compounds in NIH 3T3 cells | NIH 3T3 viability, CellTiter-Glo ATP luminescence, 48-72 h | Potency, µM (highest dose often 96.7 µM), for inactives: top-dose activity change, negative = cytotoxicity, actives largely listed as inhibitors | 94,000 tested, 4.3% active | AID 1345082; also: nearly all actives have a fitted effect of over 55% in size
#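 Mouse fibroblast NIH 3T3 cells, 400 per well, received compound via pintool and were incubated for 48 or 72 hr prior to CellTiter-Glo ATP luminescence measurement.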
# NPR1 antag: antagonists of human natriuretic peptide receptor Npr1. HEK293 hNpr1 GloSensor cGMP, ANP-stimulated luminescence. Potency, µM (highest dose often 46.3 µM), inactives show top-dose activity change, negative = inhibition, most hits filed as inhibitors. 76,000 tested, 1.6% active; calls by dose curve; also: nearly all actives have a fitted effect of over 60% in size
#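 Compound pre-incubated 30 min at room temperature on GloSensor-loaded HEK293 cells stably carrying hNpr1 and the pGS-40F cGMP biosensor. Stimulation uses hNppA at 0.1 nM final; luminescence is taken at baseline and 20 min post-agonist.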
# Starred values were filed as active, the others as inactive; i = inactive; u = inconclusive; x = no result shown; ! = a repeat was not active; [ ] = dose if it differs, or a comment. Unless noted, calls follow the shape of the dose curve; as a rule, active = well fitted curve in the direction sought with a large enough effect; inconclusive = small, poorly fitted or top-dose-only effect, or another doubt; inactive = no such curve, though single readings can be large; an effect the other way counts as inactive or inconclusive. Unless noted, % is scaled to controls: 0 for no effect and ±100 for the full control effect; potency is read from the fitted curve at half-maximal effect.
SMILES,Luciferase inh,HEK293 tox,SNCA expr inhib,HEK293 viab,3T3 cytotox,NPR1 antag
CC1(C)CC[C@]2(C(=O)O[C@@H]3O[C@H](CO)[C@@H](O)[C@H](O)[C@H]3O)CC[C@]3(C)C(=CCC4[C@@]5(C)C[C@H](O)[C@H](O[C@@H]6OC[C@@H](O)[C@H](O)[C@H]6O)[C@@](C)(CO)C5CC[C@]43C)C2C1 (stereo not given in full),x,x,x,-11.3%[12.5 µM],x,x
COc1ccc(CN2CCn3c(nn(-c4ccc(F)cc4F)c3=O)C2)cc1,i,u,3.9%,10.3%,-14.3%,-13.7%
COc1ccc(C(=O)N2CCC(n3cc(-c4nc(C(C)C)no4)nn3)C2)cc1OC (stereo not given),i,-8.3%,18.1%,-9.3%,-15.3%,0.0%
COC(=O)N1CCCC1C(=O)N1CCC(N2Cc3ccccc3C2=O)CC1 (stereo not given),x,-6.8%,15.5%,6.2%,-2.2%,x
CC12CCC(=O)C=C1CCN(c1ccccc1)C2 (stereo not given),x,-22.1%,x,x,u,x
CN(Cc1cccc(C(F)(F)F)c1)C(=O)c1cccc(Cl)c1,i,100µM*,-10.5%[87.6 µM],-3.8%[87.6 µM],u,-5.1%[70.6 µM]
CC1=C[C@@H](CNC(=O)Cn2cnnn2)[C@H](C(C)C)C[C@H]1Cc1nc2ccccc2n1C,i,u,u,u,89.1µM*,u
c1ccc(CN2CCC[C@H]2c2nc(-c3ccnc(N4CCOCC4)c3)no2)cc1,i,89.1µM*,33.2%[87.6 µM],-17.9%[87.6 µM],u,-24.5%[70.6 µM]
COC(=O)c1cccc(NC(=O)C2CCc3sc(C(=O)N(C)C)cc3C2)c1 (stereo not given),i,44.7µM*,7.4%,-2.8%,u,-4.7%
CC(C)C[C@H](NC(=O)CNC(=O)OCc1ccccc1)C(=O)N[C@@H](Cc1ccccc1)C(=O)CCl,x,x,x,23.8µM*,x,x
COc1ccccc1C(=O)NC1CCN(C(=O)c2ccc(-c3ccccc3OC)cc2)CC1,x,u,11.3%,-7.1%[12.5 µM],u,x
CCOc1cccc(CN2CC[C@@](C)(O)[C@H](N3CCCC3)C2)c1,i,-8.0%,28.4%,1.5%,-12.5%,6.1%
CNc1ccc(-c2noc([C@@H]3CCCN3Cc3cnc4ccccc4c3)n2)cn1,i,u,-3.3%[87.6 µM],-10.2%[87.6 µM],u,-18.7%[70.6 µM]
Cc1ccc(-n2c(C3CCN(C(=O)Cc4ccc(Cl)cc4)CC3)n[nH]c2=O)cc1,i,-1.3%,-15.0%,-4.9%,44.7µM*,0.2%
c1ccc(-c2ccccc2Nc2cnc3ccc(-n4ccnc4)nn23)cc1,i,31.6µM*,u,u,25.1µM*,u
CNC(=O)C1CCCN(Cc2cccc(-c3cccs3)c2)C1 (stereo not given),x,100µM*,x,x,-28.8%[138 µM],x
COc1ccc(Cl)cc1-c1ccc2c(c1)C(=O)N1CC[C@H](N)C[C@H]1C(=O)N2,i,25.1µM*,-22.2%[87.6 µM],-1.2%[87.6 µM],31.6µM*,-15.9%[70.6 µM]
COc1cccc(C(=O)NC2CCCN(c3cc(-c4ccc(F)cc4)[nH]n3)C2)c1 (stereo not given),u,u,-15.4%,-17.7%,44.7µM*,-17.0%
Cc1ccccc1C(=O)NC1CCN(c2cc(-c3cccs3)[nH]n2)C1 (stereo not given),i,u,-15.3%,-9.2%,-23.4%,-16.0%
COc1ccc(-c2nc(C3CC3)nc3c2CN(C(=O)c2ccccc2F)CC3)cc1,x,-9.6%,28.2%,-7.1%,28.2µM*,x
COc1ccc(-c2cc(N3CCCC(NC(=O)c4cccc(C(F)(F)F)c4)C3)n[nH]2)cc1 (stereo not given),i,u,u,u,u,-18.0%
Cc1ccccc1C(=O)N1CCN(C(=O)c2cccc(-c3ccccn3)c2)CC1,x,u,9.1%,-0.4%[12.5 µM],u,x
CN(Cc1ccc(-c2ccccc2)cc1)C(=O)Nc1ccc(Cl)cc1,u,u,-5.0%,-11.4%,u,u
COC(=O)[C@@H]1Cc2c([nH]c3ccccc23)[C@H]2C[C@@H](NCc3cccs3)C[C@@H](c3ccc(F)cc3)N21,i,u,10.2%,-8.8%,79.4µM*,-0.2%
CCOc1ccccc1CN1CCOCCNC(=O)[C@H]2CCCC[C@H]21,i,u,19.8%,5.0%,-28.6%,-2.7%
SMILES,Luciferase inh,HEK293 tox,SNCA expr inhib,HEK293 viab,3T3 cytotox,NPR1 antag
Cc1noc(C)c1S(=O)(=O)N1CCC(C(=O)N2CCC(c3ccccc3)CC2)CC1,x,u,4.1%,18.8%,u,x
COc1cccc(C(=O)N2CCc3c([nH]c4ccccc34)C2c2ccc(SC)cc2)c1 (stereo not given),x,x,-11.9%,0.2%,x,x
O=C(Nc1ccc2ncnc(N3CCCCC3)c2c1)c1ccccc1Br,i,44.7µM*,-9.1%,-18.2%,u,u
COc1ccc2c(c1)OC[C@@H]1CN(C)C(=O)CCN(C(=O)Cc3cccs3)[C@H]21,x,-1.8%,x,x,u,x
O=C(NCc1ccc(F)cc1)c1nn(CCOc2ccccc2)c2c1CNCC2,x,39.8µM*,u,-4.3%,u,x
O=C(CC(c1ccccc1)c1ccccc1Cl)N(Cc1cccnc1)C1CC1 (stereo not given),i,35.5µM*,-20.4%,-12.1%,u,-26.3%
CC1=C[C@@H](CNC(=O)C2CCCCC2)[C@H](C(C)C)C[C@H]1CC(=O)N1CCN(c2ccccn2)CC1,i,u,u,28.2µM*,u,-17.2%
CC1=C[C@@H](CNC(=O)c2ccccn2)[C@H](C(C)C)C[C@H]1CC(=O)N1CCCC1,i,u,u,u,100µM*,-4.1%[70.6 µM]
Cc1nc(-c2cccc(Cl)c2)n(CC(=O)Nc2ccc(F)cc2)c(=O)c1CCO,i,39.8µM*,u,-26.7%,u,-3.8%
O=C(NCc1ccccc1F)C1CCCCN1Cc1ccc(-c2ccsc2)cc1 (stereo not given),x,u,-15.8%,20.5%,31.6µM*,x
N#Cc1cccc(CN2CC(N3CC(C(=O)NCc4ccccc4)CC3=O)C2)c1 (stereo not given),x,u,-22.9%,8.5%,u,x
O=C(NCc1ccc(F)cc1)c1ccc2nnc(C3CC3)n2c1,x,-21.1%[172 µM],18.2%[87.6 µM],6.2%[87.6 µM],u,x
COc1ccc(-c2c(C(=O)NCCc3ccccc3F)nc3sccn23)cc1,x,u,15.8%,-6.6%,u,x
Cc1ccc(S(=O)(=O)N[C@H]2C[C@@H](c3nc(-c4ccccc4)no3)N(C)C2)cc1,u,u,48.3%[87.6 µM],-12.6%[87.6 µM],-28.1%[174 µM],1.4%[70.6 µM]
O=C(NCc1ccc(C(F)(F)F)cc1)c1nc2cccnc2n(CCc2ccccc2)c1=O,x,u,8.2%,-14.2%,u,x
CN1CC(C(=O)NCCCc2ccccc2)NC1=O (stereo not given),x,0.5%[172 µM],-6.2%[87.6 µM],-7.9%[12.5 µM],-12.5%[138 µM],x
COc1ccccc1Nc1ccnc(N2CCCC2C(=O)NC2CC2)n1 (stereo not given),x,-18.9%,6.1%,-14.9%,-19.0%,x
O=C(c1cccc(Cl)c1)N1CCCC1C(=O)N1CCCC1c1nc2ccncc2[nH]1 (stereo not given),x,-5.7%,-2.8%,7.9%,-19.9%,x
COCC1CN(C2CCC2)CC12CCN(C(=O)c1ccccc1Cl)CC2 (stereo not given),i,79.4µM*,2.6%,2.3%,u,-1.6%
COc1ccccc1-c1cccc(CN2CCCC(C(=O)NCc3ccc4c(c3)OCO4)C2)c1 (stereo not given),x,35.5µM*,u,-10.1%,u,x
O=C(NC1CCN(c2cc(-c3cccs3)[nH]n2)CC1)c1ccc(Cl)cc1,i,u,3.4%,1.4%,u,-16.5%

# Screening results as filed in PubChem.
